Inconclusive results are not listed. Active and inactive are the calls of the source. How the source made its calls: active means hit-call score of the fitted dose curve at least 0.9, where 1 is the maximum; inconclusive means response in the unintended direction; inactive means score below 0.9.

Sequence of human Serotonin, 5-Hydroxytryptamine Receptor 2A (5HT2A), HTR2A (gene 3356) (P28223 whole entry, looked up): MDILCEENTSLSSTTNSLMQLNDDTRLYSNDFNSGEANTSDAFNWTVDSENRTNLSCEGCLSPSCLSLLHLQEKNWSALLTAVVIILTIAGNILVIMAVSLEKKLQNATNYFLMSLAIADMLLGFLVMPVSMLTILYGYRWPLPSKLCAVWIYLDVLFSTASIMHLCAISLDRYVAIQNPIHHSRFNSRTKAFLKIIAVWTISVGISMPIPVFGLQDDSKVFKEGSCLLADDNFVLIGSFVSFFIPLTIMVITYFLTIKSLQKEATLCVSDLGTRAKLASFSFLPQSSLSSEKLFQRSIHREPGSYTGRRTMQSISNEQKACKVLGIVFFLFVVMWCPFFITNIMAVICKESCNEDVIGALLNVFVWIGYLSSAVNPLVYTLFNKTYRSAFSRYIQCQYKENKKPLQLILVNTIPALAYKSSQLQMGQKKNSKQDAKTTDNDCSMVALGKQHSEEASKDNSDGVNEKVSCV

In one assay the target is rat Monoamine Oxidase, MAO-B, Peripheral (MAOBP), Maob (gene 25750) (UniProt P19643). As to the kind of experiment: NVS_ENZ_rMAOBP: NovaScreen (NVS) Enzymatic Assay for rat Monoamine Oxidase, MAO-B, Peripheral (MAOBP) (AID 2283242).
Sequence of rat Monoamine Oxidase, MAO-B, Peripheral (MAOBP), Maob (gene 25750) (P19643 whole entry, looked up): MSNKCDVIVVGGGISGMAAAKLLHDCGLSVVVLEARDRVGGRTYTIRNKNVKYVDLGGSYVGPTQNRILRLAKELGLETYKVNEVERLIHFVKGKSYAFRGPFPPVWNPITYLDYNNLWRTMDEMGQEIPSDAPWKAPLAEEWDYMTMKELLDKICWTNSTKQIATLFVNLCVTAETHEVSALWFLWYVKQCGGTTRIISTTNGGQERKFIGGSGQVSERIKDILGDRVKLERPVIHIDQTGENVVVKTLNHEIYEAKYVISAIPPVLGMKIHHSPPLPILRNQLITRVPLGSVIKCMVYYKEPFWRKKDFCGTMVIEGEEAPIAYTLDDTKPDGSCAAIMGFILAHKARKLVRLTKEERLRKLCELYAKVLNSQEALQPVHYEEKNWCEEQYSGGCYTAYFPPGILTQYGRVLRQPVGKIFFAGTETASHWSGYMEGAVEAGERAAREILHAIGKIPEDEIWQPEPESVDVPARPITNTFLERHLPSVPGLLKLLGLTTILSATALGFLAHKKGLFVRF
For the compound `ClC1=C(Cl)[C@]2(Cl)[C@H]3[C@H]([C@@H]4C=C[C@H]3C4)[C@@]1(Cl)C2(Cl)Cl`, the compound was called inactive.
With `Clc1ccc(Cl)c(Cl)c1`, the outcome was inactive.
`CN(C)c1ccc(C(=O)c2ccc(N(C)C)cc2)cc1`: the AC50 is 18.6 µM (active).
As for `CCOC(=O)[C@]1(c2ccccc2)Oc2ccccc2[C@@H]1N`, the AC50 is 2.44 µM (active).
Consider `CC(C)(O)c1cnn2c(-c3ccc(F)c(-c4c(F)cccc4C#N)c3)cnc2n1`, for which the result was inactive.

The target in another assay is human Serotonin, 5-Hydroxytryptamine Receptor 2A (5HT2A), HTR2A (gene 3356) (UniProt P28223). In words: NVS_GPCR_h5HT2A: NovaScreen (NVS) G Protein-Coupled Receptor Assay for human Serotonin, 5-Hydroxytryptamine Receptor 2A (5HT2A) (AID 2283249). In short, it runs like this:
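Radioligand displacement on human cortex tissue extract, counted by filtration and scintillation 1.5 h post-dosing. Initial single-concentration screen at 25 uM in duplicate, concentration series in follow-up; DMSO as baseline.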
As to `CCC[CH2][Sn]([Cl])([CH2]CCC)[CH2]CCC`, the AC50 was 32.6 µM (active).
Take `CCOC(=O)[C@]1(c2ccccc2)Oc2ccccc2[C@@H]1N`: the AC50 was 3.91 µM (active).
Take `O=[N+]([O-])C(Br)(CO)CO`: the compound was classed as inactive.
Regarding `COP(=S)(OC)SCN1C(=O)c2ccccc2C1=O`, the compound was called inactive.

A further assay deals with human Serotonin, 5-Hydroxytryptamine Receptor 5A (5HT5A), HTR5A (gene 3361) (UniProt P47898). In words: NVS_GPCR_h5HT5A: NovaScreen (NVS) G Protein-Coupled Receptor Assay for human Serotonin, 5-Hydroxytryptamine Receptor 5A (5HT5A) (AID 2283251). As for the experimental part: NVS_GPCR_h5HT5A is a biochemical, single-readout assay that uses extracted gene-proteins from HEK293 in a cell-free assay. Measurements were taken 1 hour after chemical dosing in a 96-well plate.NVS_GPCR_h5HT5A is one of one assay component(s) measured or calculated from the NVS_GPCR_h5HT5A assay. It is designed to make measurements of radioligand binding, a form of binding reporter, as detected with scintillation counting signals by Filter-based radiodetection technology.Data from the assay component NVS_GPCR_h5HT5A was analyzed into 1 assay endpoint. This assay endpoint, NVS_GPCR_h5HT5A, was analyzed in the positive analysis fitting direction relative to DMSO as the negative control and baseline of activity. Using a type of binding reporter, loss-of-signal activity can be used to understand changes in the binding as they relate to the gene HTR5A. Furthermore, this assay endpoint can be referred to as a primary readout, because the performed assay has only produced 1 assay endpoint. To generalize the intended target to other relatable targets, this assay endpoint is annotated to the gpcr intended target family, where the subfamily is rhodopsin-like receptor.
Sequence of human Serotonin, 5-Hydroxytryptamine Receptor 5A (5HT5A), HTR5A (gene 3361) (P47898 whole entry, looked up): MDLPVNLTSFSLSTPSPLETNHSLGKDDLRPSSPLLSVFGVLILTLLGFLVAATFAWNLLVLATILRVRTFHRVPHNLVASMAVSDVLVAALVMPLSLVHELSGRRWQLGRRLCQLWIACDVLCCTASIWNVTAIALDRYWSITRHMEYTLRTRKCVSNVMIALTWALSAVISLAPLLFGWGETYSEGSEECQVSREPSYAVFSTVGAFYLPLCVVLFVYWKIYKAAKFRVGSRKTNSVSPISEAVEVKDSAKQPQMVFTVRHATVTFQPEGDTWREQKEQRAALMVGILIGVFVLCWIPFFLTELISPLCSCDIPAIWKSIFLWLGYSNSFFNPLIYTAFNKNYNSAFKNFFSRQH
Binding assays used specific radioligands (tritiated, iodinated) with non-radioactive competitive displacement ligands in agonist or antagonist protocols (as indicated) and various reference compounds and inhibitors to titrate specific binding to receptors and transporters. Most enzyme assays (CYPs, kinases, phosphatases, proteases, HDACs) used recombinant protein and specific substrates (fluorescence mostly, some colorimetric and radioactive) and inhibitors, followed by a biochemical separation of substrate and product. All assays for the biochemical HTS were initially run in duplicate at a single concentration (10 uM for CYP450 assays and 25 uM for all others). […] Each assay was run with positive and negative controls, and concurrent controls on every plate. The follow-up (secondary) screen tested active chemical-pairs in concentration series, as well as a few additional assays not tested in the primary screen, some selected negative inactives, and several cases re-run in the concentration series for confirmatory purposes.
Consider `CCCCCCCCn1sccc1=O`, for which the AC50 was 26 µM (active).
For the compound `CCC[CH2][Sn]([Cl])([CH2]CCC)[CH2]CCC`, the AC50 is 2.07 µM (active).
`CCOC(=O)[C@]1(c2ccccc2)Oc2ccccc2[C@@H]1N`: the AC50 was 0.659 µM (active).

The values are drawn from PubChem BioAssay (EPA / NIEHS).
